Reference: the OligoGym collection

Target: BBS5
Experiment: pooled miR-30 sensor sort-seq; sequence = guide strand
Conditions: shRNA

Q: For TTCTACATCATCTTGAATTTGT, which sensor-assay potency score (higher = more potent) is on record?
A: -0.245

Q: Which sensor-assay potency score (higher = more potent) does the source give for TTTTATCATATACATGTTCTTG here?
A: -0.69

Q: How did the sensor-assay potency score (higher = more potent) turn out when TTAGAGTTAGCAGTCCTTGTTG was run?
A: -0.252

Q: For AAATTTTGAATCTCTAATCTTT, which sensor-assay potency score (higher = more potent) is on record?
A: -0.135

Q: How did the sensor-assay potency score (higher = more potent) turn out when TTTATCATATACATGTTCTTGT was run?
A: 0.705

Q: TAAATATAAATTCAAAACGAGT was tested. Which sensor-assay potency score (higher = more potent) did it give?
A: -1.56

Q: Which sensor-assay potency score (higher = more potent) does the source give for TTGAATTTGTTCGACTGTCAGA here?
A: -0.412

Q: How did the sensor-assay potency score (higher = more potent) turn out when TTTCCTTAACTGATTCTTGTAG was run?
A: -0.239

Q: How did the sensor-assay potency score (higher = more potent) turn out when TTAGTATATAGAGAGCTTCAGT was run?
A: -0.624

Q: With TATCATATACATGTTCTTGTGG as the sequence, how does the sensor-assay potency score (higher = more potent) read?
A: -0.0827

Q: Which sensor-assay potency score (higher = more potent) does the source give for AACATATCCACCACTCTGCTGA here?
A: -0.129

Q: Which sensor-assay potency score (higher = more potent) does the source give for TTCGACTGTCAGAGCTTCGAGC here?
A: -0.723

Target: BCAR3
Experiment: as above
Conditions: shRNA

Q: How did the sensor-assay potency score (higher = more potent) turn out when TTGCACGTTTCAACATTGCTGT was run?
A: -0.296

Q: For TCTGATTGACTTGTGCACCTTT, which sensor-assay potency score (higher = more potent) is on record?
A: 0.95

Q: How did the sensor-assay potency score (higher = more potent) turn out when TTGACTTGTGCACCTTTGCTGC was run?
A: -0.561

Q: TTGAATTTCTCATATCTCTCTG was tested. Which sensor-assay potency score (higher = more potent) did it give?
A: 0.778

Q: Which sensor-assay potency score (higher = more potent) does the source give for TCGCATTTGAAATTCAGTCTTG here?
A: -0.471

Q: TTTTCTAACCTTGTGATCTGTG was tested. Which sensor-assay potency score (higher = more potent) did it give?
A: -0.0388

Q: TAACCTTGTGATCTGTGGCATT was tested. Which sensor-assay potency score (higher = more potent) did it give?
A: -0.946

Q: TGAATTTCTCATATCTCTCTGT was tested. Which sensor-assay potency score (higher = more potent) did it give?
A: 0.413

Q: For TTGAGGGACAAGGCTCTTCTGT, which sensor-assay potency score (higher = more potent) is on record?
A: -0.76

Q: How did the sensor-assay potency score (higher = more potent) turn out when TAGGAAGTCACCATCTCGCTGC was run?
A: 0.641

Q: For TTGGTGAACAGTTCTTTTGCAC, which sensor-assay potency score (higher = more potent) is on record?
A: 0.174

Q: TTGAGGAACGGCACCTTGCAGG was tested. Which sensor-assay potency score (higher = more potent) did it give?
A: -0.594

Target: BCL11A
Experiment: as above
Conditions: shRNA

Q: Which sensor-assay potency score (higher = more potent) does the source give for TATCATTTGATTGTCCACTTGA here?
A: 0.591

Q: For TTATTTTATACTCAACCTCTGT, which sensor-assay potency score (higher = more potent) is on record?
A: -0.873

Q: How did the sensor-assay potency score (higher = more potent) turn out when TTGACAACCAAGTAGATCTGGA was run?
A: 0.0039

Q: How did the sensor-assay potency score (higher = more potent) turn out when TAAACAATCGTCATCCTCTGGC was run?
A: -0.0288

Q: How did the sensor-assay potency score (higher = more potent) turn out when TAGCATAGGAATCAACATGAGT was run?
A: -0.704

Q: For TTCACATTTGTAAACGTCCTTC, which sensor-assay potency score (higher = more potent) is on record?
A: -0.693

Q: TACTATATAATCTTAAACCTTT was tested. Which sensor-assay potency score (higher = more potent) did it give?
A: -0.147

Q: For ATAACAAGTAGAAAGAACCATC, which sensor-assay potency score (higher = more potent) is on record?
A: -0.773

Q: With TAAAAGACAACATAGAATGTAT as the sequence, how does the sensor-assay potency score (higher = more potent) read?
A: 0.0879

Q: With TTAATTGTCCTATCTGAGCAGG as the sequence, how does the sensor-assay potency score (higher = more potent) read?
A: -0.599

Q: How did the sensor-assay potency score (higher = more potent) turn out when TGAAATTTGAACGTCTTGCCGC was run?
A: 0.0443

Q: For TTGCACTATATTATCCTGCCAA, which sensor-assay potency score (higher = more potent) is on record?
A: -0.344
